Assay results: publication PMC7862700, “An all-to-all approach to the identification of sequence-specific readers for epigenetic DNA modifications on cytosine”

Legend:
Assay in all cases: DAPPL (digital affinity profiling via proximity ligation, sequencing); 10 mM Tris-HCl pH 7.5, 50 mM NaCl, 1 mM DTT, 4% glycerol, room temperature, 30 min; GST-TFs on glutathione beads, 16-mer random dsDNA library, 0.1% formaldehyde crosslink after washing; high values mean tight binding
FLI1 = target: T1, FLI1 (Homo sapiens, UniProt Q01543 1-452); settings: protein: recombinant; tags: N-terminal GST; dsDNA, one strand shown
T1 sequence: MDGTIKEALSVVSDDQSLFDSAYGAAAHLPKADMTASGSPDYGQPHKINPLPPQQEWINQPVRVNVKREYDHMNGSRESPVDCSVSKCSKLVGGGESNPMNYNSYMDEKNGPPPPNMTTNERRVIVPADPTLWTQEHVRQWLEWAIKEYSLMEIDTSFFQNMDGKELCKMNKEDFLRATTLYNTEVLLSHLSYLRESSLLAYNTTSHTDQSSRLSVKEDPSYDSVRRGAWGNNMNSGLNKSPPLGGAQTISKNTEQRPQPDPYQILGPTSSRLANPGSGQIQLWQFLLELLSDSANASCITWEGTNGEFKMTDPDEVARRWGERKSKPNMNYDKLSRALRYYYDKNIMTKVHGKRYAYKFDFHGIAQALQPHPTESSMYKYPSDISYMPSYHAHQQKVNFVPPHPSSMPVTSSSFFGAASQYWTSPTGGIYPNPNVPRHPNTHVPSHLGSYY
In short: (§1)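 Sequencing on an Illumina NextSeq500 followed washing, crosslinking with 0.1% formaldehyde, proximity ligation (BsaI/T4 ligase, 1 h, 37 °C) and PCR amplification of pools that had been incubated for 30 min at room temperature with 200 nmole of a random double-stranded 16-mer DNA library in Tris/NaCl/DTT/glycerol buffer. Each pool held DNA-barcoded human transcription factors, expressed in yeast as GST fusions and captured on glutathione beads, plus a tag-only sample. Binding signal is a hexamer's read frequency for a factor divided by its frequency in the tag-only sample.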

ELK1 = target: T2, ELK1 (Homo sapiens, UniProt P19419 1-428); settings: protein: recombinant; tags: N-terminal GST; dsDNA, one strand shown
T2 sequence: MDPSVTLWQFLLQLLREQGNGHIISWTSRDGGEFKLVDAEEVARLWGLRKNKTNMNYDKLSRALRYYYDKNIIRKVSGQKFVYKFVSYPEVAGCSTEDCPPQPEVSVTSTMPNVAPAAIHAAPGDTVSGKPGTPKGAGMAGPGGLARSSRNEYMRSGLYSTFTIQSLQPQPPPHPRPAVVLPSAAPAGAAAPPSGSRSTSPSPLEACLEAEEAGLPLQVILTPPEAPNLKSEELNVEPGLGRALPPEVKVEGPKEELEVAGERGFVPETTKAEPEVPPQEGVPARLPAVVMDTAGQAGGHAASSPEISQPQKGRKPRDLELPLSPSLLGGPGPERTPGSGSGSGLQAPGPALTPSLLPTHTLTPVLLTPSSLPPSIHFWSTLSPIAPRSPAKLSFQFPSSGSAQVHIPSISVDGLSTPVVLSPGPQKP
In short: as §1

GABPA = target: T3, GABPA (Homo sapiens, UniProt Q06546 1-454); settings: protein: recombinant; tags: N-terminal GST; dsDNA, one strand shown
T3 sequence: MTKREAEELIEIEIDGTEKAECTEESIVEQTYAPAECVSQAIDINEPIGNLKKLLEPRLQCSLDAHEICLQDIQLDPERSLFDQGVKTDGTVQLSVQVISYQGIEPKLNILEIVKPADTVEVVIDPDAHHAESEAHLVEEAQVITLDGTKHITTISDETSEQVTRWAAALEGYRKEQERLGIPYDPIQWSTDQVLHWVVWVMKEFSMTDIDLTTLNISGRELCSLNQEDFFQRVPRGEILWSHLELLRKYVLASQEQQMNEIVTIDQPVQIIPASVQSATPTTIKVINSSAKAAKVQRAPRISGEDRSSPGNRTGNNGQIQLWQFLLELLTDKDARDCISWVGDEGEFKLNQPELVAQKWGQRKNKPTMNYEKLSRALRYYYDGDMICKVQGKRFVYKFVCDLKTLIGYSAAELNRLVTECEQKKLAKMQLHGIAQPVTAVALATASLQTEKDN
In short: as §1

ERG = target: T4, ERG (Homo sapiens, UniProt P11308 1-479); settings: protein: recombinant; tags: N-terminal GST; dsDNA, one strand shown
T4 sequence: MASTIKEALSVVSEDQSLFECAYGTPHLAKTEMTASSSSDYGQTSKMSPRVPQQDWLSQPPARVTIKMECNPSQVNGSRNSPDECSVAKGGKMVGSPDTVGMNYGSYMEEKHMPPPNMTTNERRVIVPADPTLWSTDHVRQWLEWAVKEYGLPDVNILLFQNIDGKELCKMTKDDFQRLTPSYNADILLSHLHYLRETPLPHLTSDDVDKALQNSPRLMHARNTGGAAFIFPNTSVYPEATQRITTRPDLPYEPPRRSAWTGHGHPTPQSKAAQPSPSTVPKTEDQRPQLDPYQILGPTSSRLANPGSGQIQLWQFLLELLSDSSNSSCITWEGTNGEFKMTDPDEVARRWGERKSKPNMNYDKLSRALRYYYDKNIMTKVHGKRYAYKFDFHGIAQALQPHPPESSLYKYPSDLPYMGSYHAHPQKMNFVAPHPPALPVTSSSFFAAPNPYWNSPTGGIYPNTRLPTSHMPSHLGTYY
In short: as §1

ELF1 = ELF1 (Homo sapiens, UniProt P32519 1-619); settings: protein: recombinant; tags: N-terminal GST; dsDNA, one strand shown
Sequence of ELF1 (P32519 whole entry): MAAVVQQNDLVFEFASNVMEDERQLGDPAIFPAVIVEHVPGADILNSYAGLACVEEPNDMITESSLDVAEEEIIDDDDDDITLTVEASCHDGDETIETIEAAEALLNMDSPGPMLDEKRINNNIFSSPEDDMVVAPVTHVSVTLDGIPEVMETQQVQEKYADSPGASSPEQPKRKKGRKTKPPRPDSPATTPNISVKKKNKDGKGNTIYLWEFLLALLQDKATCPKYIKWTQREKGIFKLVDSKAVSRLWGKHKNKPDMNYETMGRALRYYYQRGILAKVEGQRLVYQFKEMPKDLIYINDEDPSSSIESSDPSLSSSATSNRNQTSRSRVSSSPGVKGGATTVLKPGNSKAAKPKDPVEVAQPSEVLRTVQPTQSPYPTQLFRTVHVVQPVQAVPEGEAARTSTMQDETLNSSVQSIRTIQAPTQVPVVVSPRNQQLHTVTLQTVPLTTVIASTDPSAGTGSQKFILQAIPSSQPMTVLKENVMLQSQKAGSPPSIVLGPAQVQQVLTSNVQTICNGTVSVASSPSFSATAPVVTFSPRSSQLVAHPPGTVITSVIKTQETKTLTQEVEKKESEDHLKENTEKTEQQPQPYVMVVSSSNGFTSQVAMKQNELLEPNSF
In short: as §1

EHF = target: T5, EHF (Homo sapiens, UniProt Q9NZC4 1-300); settings: protein: recombinant; tags: N-terminal GST; dsDNA, one strand shown
T5 sequence: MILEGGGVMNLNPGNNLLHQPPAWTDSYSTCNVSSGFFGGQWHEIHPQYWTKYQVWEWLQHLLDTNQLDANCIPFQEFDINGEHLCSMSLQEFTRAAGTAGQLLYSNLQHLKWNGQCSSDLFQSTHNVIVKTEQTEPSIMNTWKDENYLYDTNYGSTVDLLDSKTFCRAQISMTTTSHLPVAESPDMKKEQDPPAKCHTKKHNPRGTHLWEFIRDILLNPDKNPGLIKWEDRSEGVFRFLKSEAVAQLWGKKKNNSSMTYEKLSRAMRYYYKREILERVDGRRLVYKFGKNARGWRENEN
In short: as §1

SPI1 = SPI1 (Homo sapiens, UniProt P17947 1-270); settings: protein: recombinant; tags: N-terminal GST; dsDNA, one strand shown
In short: as §1

SPIB = SPIB (Homo sapiens, UniProt Q01892 1-262); settings: protein: recombinant; tags: N-terminal GST; dsDNA, one strand shown
Sequence of SPIB (Q01892 whole entry): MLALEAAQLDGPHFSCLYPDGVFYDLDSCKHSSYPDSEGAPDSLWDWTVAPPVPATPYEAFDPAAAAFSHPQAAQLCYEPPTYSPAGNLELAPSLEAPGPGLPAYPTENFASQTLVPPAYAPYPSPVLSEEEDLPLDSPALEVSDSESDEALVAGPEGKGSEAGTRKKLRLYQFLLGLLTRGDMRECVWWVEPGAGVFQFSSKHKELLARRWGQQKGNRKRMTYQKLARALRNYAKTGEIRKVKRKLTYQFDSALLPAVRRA
In short: as §1

ELK3 = target: T6, ELK3 (Homo sapiens, UniProt P41970 1-407); settings: protein: recombinant; tags: N-terminal GST; dsDNA, one strand shown
T6 sequence: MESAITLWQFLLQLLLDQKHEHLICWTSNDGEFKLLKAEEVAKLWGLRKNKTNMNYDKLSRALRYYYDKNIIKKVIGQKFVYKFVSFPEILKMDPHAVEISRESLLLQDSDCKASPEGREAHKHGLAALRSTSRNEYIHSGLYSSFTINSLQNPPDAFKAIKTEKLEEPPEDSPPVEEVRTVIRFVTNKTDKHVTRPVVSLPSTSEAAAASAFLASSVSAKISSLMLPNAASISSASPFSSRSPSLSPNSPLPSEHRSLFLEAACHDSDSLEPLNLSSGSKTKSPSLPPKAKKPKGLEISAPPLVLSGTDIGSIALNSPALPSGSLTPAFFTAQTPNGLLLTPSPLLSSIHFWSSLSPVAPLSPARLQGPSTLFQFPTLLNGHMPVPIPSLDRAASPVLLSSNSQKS
In short: as §1

FEV = target: T7, FEV (Homo sapiens, UniProt Q99581 1-238); settings: protein: recombinant; tags: N-terminal GST; dsDNA, one strand shown
T7 sequence: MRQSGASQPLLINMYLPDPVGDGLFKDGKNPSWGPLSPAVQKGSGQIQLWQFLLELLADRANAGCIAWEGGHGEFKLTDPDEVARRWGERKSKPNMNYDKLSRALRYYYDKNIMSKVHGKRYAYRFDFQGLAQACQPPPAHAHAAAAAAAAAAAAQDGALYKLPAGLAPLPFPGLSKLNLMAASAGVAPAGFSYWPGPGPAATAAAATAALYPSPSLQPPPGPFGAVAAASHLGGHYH
In short: as §1

ETV5 = ETV5 (Homo sapiens, UniProt P41161 1-510); settings: protein: recombinant; tags: N-terminal GST; dsDNA, one strand shown
Sequence of ETV5 (P41161 whole entry): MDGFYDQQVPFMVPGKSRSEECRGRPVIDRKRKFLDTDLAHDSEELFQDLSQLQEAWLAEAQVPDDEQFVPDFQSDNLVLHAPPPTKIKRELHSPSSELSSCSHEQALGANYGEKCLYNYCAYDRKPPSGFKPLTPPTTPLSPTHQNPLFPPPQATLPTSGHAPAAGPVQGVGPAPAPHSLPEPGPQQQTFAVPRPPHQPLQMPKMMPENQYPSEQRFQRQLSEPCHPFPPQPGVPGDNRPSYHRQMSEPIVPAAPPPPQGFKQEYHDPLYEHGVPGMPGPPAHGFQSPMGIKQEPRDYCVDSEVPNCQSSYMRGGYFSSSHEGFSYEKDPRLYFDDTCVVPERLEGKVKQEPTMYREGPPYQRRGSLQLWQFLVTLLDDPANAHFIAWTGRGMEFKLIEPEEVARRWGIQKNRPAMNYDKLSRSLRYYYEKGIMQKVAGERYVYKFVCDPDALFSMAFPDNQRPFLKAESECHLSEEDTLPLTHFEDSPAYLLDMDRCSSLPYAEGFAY
In short: as §1

HSF1 = HSF1 (Homo sapiens, UniProt Q00613 1-529); settings: protein: recombinant; tags: N-terminal GST; chain copies: 3; dsDNA, one strand shown
Sequence of HSF1 (Q00613 whole entry): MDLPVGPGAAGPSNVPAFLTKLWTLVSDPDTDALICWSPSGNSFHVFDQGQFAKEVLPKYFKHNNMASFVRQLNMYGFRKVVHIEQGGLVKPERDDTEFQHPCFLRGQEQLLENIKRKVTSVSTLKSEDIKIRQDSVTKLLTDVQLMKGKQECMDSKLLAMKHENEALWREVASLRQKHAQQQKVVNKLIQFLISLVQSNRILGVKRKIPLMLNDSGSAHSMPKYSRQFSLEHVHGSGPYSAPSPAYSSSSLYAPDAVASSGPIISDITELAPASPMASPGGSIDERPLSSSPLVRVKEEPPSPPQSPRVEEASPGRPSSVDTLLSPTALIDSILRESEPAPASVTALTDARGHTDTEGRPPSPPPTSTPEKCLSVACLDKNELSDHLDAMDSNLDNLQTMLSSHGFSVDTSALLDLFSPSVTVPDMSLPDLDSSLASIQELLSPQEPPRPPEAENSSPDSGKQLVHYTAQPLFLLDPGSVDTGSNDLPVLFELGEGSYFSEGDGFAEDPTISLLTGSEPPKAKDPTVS
In short: as §1

SPIC = target: T8, SPIC (Homo sapiens, UniProt Q8N5J4 1-248); settings: protein: recombinant; tags: N-terminal GST; dsDNA, one strand shown
T8 sequence: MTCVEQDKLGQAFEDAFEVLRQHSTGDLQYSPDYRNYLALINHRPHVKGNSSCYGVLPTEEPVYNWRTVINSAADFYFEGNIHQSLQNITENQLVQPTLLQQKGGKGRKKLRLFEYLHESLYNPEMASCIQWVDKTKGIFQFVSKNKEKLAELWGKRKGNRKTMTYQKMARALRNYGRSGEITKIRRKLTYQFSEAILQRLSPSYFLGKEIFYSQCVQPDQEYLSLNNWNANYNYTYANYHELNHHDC
In short: as §1

ELF4 = ELF4 (Homo sapiens, UniProt Q99607 1-663); settings: protein: recombinant; tags: N-terminal GST; dsDNA, one strand shown
Sequence of ELF4 (Q99607 whole entry): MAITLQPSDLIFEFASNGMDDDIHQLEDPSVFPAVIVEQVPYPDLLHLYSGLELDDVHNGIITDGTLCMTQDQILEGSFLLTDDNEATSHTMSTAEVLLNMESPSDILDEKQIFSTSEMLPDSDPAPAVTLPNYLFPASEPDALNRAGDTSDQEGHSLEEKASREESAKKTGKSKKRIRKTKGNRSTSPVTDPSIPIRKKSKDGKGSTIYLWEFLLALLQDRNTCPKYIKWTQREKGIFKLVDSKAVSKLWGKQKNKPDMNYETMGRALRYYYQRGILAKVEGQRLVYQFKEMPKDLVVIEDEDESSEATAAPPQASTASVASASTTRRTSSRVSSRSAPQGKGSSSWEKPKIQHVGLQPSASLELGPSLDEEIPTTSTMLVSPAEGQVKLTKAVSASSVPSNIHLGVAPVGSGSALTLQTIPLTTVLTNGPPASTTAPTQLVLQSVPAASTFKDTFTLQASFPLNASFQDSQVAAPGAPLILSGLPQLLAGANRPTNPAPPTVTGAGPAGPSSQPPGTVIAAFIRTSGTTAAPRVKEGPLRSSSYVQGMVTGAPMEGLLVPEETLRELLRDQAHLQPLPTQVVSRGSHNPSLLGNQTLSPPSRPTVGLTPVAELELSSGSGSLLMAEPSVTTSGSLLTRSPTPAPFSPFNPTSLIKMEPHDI
In short: as §1

ELK4 = target: T9, ELK4 (Homo sapiens, UniProt P28324-2 1-405); settings: protein: recombinant; tags: N-terminal GST; dsDNA, one strand shown
T9 sequence: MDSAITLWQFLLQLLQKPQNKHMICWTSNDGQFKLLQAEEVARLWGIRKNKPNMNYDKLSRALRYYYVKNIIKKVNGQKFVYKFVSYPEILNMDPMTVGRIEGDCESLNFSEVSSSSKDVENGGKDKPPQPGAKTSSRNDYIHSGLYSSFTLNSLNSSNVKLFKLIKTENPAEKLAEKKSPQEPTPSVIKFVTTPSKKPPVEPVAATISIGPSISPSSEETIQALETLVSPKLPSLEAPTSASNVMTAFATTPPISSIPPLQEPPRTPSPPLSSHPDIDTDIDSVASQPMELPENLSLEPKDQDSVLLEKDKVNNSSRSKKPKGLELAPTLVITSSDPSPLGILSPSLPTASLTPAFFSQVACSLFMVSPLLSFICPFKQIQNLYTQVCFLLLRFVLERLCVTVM
In short: as §1

ETV2 = target: T10, ETV2 (Homo sapiens, UniProt O00321 1-342); settings: protein: recombinant; tags: N-terminal GST; dsDNA, one strand shown
T10 sequence: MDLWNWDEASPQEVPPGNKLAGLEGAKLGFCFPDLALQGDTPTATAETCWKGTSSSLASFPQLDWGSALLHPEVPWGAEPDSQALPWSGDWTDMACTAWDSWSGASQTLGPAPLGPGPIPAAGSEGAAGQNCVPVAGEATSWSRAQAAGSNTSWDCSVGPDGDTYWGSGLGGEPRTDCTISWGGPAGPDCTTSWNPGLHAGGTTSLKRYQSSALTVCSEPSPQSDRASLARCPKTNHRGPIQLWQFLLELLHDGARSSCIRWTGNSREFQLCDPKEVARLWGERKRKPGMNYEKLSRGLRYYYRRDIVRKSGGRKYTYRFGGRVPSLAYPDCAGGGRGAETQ
In short: as §1

ELF3 = target: T11, ELF3 (Homo sapiens, UniProt P78545 1-371); settings: protein: recombinant; tags: N-terminal GST; dsDNA, one strand shown
T11 sequence: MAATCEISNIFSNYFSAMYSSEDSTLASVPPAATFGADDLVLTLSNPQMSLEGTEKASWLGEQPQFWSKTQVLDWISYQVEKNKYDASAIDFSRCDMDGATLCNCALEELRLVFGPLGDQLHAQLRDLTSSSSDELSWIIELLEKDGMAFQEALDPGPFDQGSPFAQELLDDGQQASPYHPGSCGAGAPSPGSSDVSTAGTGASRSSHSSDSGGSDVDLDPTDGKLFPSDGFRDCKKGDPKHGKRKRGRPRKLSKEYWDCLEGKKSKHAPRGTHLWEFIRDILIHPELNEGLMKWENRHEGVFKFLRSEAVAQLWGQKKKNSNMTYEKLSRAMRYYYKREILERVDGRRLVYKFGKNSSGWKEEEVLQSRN
In short: as §1

CRX = CRX (Homo sapiens, UniProt O43186 1-299); settings: protein: recombinant; tags: N-terminal GST; dsDNA, one strand shown
Sequence of CRX (O43186 whole entry): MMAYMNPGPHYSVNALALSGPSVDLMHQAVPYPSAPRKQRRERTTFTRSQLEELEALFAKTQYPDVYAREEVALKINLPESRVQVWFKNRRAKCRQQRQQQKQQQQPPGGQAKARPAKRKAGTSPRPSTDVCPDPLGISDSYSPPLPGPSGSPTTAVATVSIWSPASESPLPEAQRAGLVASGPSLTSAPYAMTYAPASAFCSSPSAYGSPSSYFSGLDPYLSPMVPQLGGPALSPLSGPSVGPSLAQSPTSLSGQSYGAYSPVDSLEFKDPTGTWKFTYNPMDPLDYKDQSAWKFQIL
In short: as §1

ETV1 = ETV1 (Homo sapiens, UniProt P50549 1-477); settings: protein: recombinant; tags: N-terminal GST; dsDNA, one strand shown
Sequence of ETV1 (P50549 whole entry): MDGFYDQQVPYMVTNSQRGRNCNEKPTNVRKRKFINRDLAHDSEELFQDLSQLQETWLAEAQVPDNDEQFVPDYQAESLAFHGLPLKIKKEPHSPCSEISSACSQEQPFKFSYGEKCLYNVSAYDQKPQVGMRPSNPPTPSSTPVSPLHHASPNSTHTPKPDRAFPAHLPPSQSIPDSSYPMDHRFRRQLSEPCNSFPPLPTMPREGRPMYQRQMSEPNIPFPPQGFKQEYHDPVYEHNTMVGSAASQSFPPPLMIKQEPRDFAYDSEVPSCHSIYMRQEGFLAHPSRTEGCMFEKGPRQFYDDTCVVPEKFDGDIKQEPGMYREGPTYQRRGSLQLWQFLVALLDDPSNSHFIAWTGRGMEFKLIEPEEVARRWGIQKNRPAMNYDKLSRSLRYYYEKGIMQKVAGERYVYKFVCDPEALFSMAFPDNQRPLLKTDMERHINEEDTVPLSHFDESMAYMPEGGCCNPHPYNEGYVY
In short: as §1

For TCTAAG, the binding signal (FLI1) was 1.22 fold enrichment (6-mer frequency, TF over GST control), the binding signal (ELK1) was 1.19 fold enrichment (6-mer frequency, TF over GST control) and the binding signal (GABPA) was 1.3 fold enrichment (6-mer frequency, TF over GST control). The binding signal (ERG) was 1.2 fold enrichment (6-mer frequency, TF over GST control), the binding signal (ELF1) was 1.29 fold enrichment (6-mer frequency, TF over GST control) and the binding signal (EHF) was 1.28 fold enrichment (6-mer frequency, TF over GST control). The binding signal (SPI1) was 1.17 fold enrichment (6-mer frequency, TF over GST control), the binding signal (SPIB) was 1.28 fold enrichment (6-mer frequency, TF over GST control) and the binding signal (ELK3) was 1.22 fold enrichment (6-mer frequency, TF over GST control). The binding signal (FEV) was 1.13 fold enrichment (6-mer frequency, TF over GST control), the binding signal (ETV5) was 1.3 fold enrichment (6-mer frequency, TF over GST control) and the binding signal (HSF1) was 1.49 fold enrichment (6-mer frequency, TF over GST control). For the same sequence, the binding signal (SPIC) was 1.21 fold enrichment (6-mer frequency, TF over GST control), the binding signal (ELF4) was 1.25 fold enrichment (6-mer frequency, TF over GST control) and the binding signal (ELK4) was 1.2 fold enrichment (6-mer frequency, TF over GST control). For the same sequence, the binding signal (ETV2) was 1.29 fold enrichment (6-mer frequency, TF over GST control), the binding signal (ELF3) was 1.27 fold enrichment (6-mer frequency, TF over GST control) and the binding signal (CRX) was 1.86 fold enrichment (6-mer frequency, TF over GST control). For the same sequence, the binding signal (ETV1) was 1.25 fold enrichment (6-mer frequency, TF over GST control).
